Measurements from PubChem BioAssay.

Molecular target: Torsin-1A (Homo sapiens) (UniProt O14656)
Experiment: small-molecule binders of mutant TOR1A in lysate, primary screen, cell lysate, small-molecule microarray, COS7 lysate, 635/667 nm fluorescence (AID 1150);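 also: score pools 667 nm emission and signal to noise measuring lysate protein binding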
Conditions: COS7 hTOR1A mutant lysate, 635 nm fluorescence, higher = more signal

Chain of Torsin-1A (Homo sapiens) (O14656 whole entry, looked up): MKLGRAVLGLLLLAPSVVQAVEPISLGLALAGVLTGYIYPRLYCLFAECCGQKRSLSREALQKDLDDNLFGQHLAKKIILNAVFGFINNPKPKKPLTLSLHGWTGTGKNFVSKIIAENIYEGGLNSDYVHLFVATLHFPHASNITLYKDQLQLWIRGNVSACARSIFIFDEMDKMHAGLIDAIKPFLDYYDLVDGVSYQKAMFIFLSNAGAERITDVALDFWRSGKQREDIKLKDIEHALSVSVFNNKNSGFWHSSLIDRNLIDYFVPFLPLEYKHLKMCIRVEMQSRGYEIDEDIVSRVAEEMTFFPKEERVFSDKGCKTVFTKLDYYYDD

| Structure (SMILES) | composite z-score |
| --- | --- |
| CCC(CC)C(O)C1C=CC2C(=O)NC(=O)C2N1Nc1ccc(Cl)cc1Cl (stereo unspecified) | 0.418 |
| C=C(CCCC)/C(=C/C[C@@H](OC(=O)c1ccncc1)c1ccc(OCCO)cc1)c1cc(C(=O)OC)ccc1OC | 0.111 |
| CO[C@H]1O[C@H](CO)[C@@H](OC(=O)Nc2cccc(F)c2)[C@H](OC(=O)Nc2ccccc2)[C@@H]1OC(=O)Nc1ccccc1 | 0.505 |
| C=C(COC)C(=O)CC[C@@H](OC(C)=O)c1ccc(CO)o1 | 1.06 |
| COC(=O)[C@H](Cc1ccccc1)N1CC2=C[C@@H](C3CC3)n3c(=O)n(C)c(=O)n3[C@H]2[C@@H]1[C@@H](O)Cc1ccccc1 | -0.0857 |
| C=C[C@H](CO[Si](CC)(CC)CC)N(Cc1ccc(OC(C)=O)c(OC)c1)S(=O)(=O)c1ccc(Br)cc1 | 0.671 |
| C=CCOC(=O)[C@H]1[C@@H]2C(=O)O[C@@H](c3ccccc3)[C@@H](c3ccccc3)N2[C@@H](c2ccc(OCCOC(=O)[C@H]3C[C@H]4C(=O)N[C@@H](CCCCNC(C)=O)C(=O)N4[C@H]3c3ccc(O)cc3)cc2)[C@]12C(=O)Nc1ccc(I)cc12 | 1.01 |
| CC(C)C(O)C1C=CC2C(=O)NC(=O)C2N1Nc1ccc(Cl)cc1Cl (stereo unspecified) | 0.794 |
| COc1ccc([Si](C)(C)[C@H]2[C@H](CCO)O[C@@]3(C(=O)N(Cc4ccc(N(C=O)c5ccccc5)cc4)c4ccccc43)[C@@H]2C)cc1 | -0.074 |
| CC(C)C(O)C1C=CC2C(=O)N(c3ccccc3)C(=O)C2N1Nc1ccc([N+](=O)[O-])cc1 (stereo unspecified) | 0.142 |
| CC(C)C[C@@H]1NC(=O)[C@H](C(C)C)NC(=O)[C@@]23C(=O)N[C@@H](Cc4ccccc4)C2[C@H](C)[C@@]2(C)O[C@H]2C3/C=C/CC/C=C/CNC1=O (stereo partly specified) | 0.0386 |
